# Reference: PubChem BioAssay (Tox21)
# Where “and” joins values, the source holds several entries; their conditions need not be identical. Equal entries are not always repeated. Inconclusive results are not listed. A call without a number means that no potency is given here. Calls of active or inactive are those of the source. The call rests on the fitted dose curve; in most records, active means well fitted cell-killing curve with a large enough effect in the repeat runs; inconclusive means weak or mixed curves, or effect the other way; inactive means flat fitted curve, though single readings scatter.
# Test: qHTS assay to identify small molecule that activate the aryl hydrocarbon receptor (AhR) signaling pathway - cell viability counter screen (AID 743086); further: nearly all actives have a fitted effect of over 45% in size
# Conditions: HepG2-AhR-luc viability, CellTiter-Fluor, 24 h; series mostly up to 70.3 µM
# Source text: U.S. Tox21 Program National Center for Advancing Translational Sciences [NCATS] NIH Chemical Genomics Center [NCGC] U.S. Environmental Protection Agency [EPA] National Institutes of Environmental Health Sciences [NIEHS] National Toxicology Program [NTP] U.S. Food and Drug Administration [FDA] Tox21 Assay overview: The Aryl hydrocarbon Receptor (AhR), a member of the family of basic helix-loop-helix transcription factors, is crucial to adaptive responses to environmental changes. AhR mediates cellular responses to environmental pollutants such as aromatic hydrocarbons through induction of phase I and II enzymes but also interacts with other nuclear receptor signaling pathways A cell based HepG2-AhR-luc assay (HG2L7.5c1 cell line, developed by Dr. Michael S. Denison, University of California at Davis) was used to assess the activation of AhR. HepG2 (human hepatocellular carcinoma) cells were stably transfected with an Ah receptor-responsive firefly luciferase reporter gene plasmid containing 20 dioxin responsive elements and luciferase reporter gene. Increased luciferase activity can be used to identify the compounds that induce AhR activation. The cytotoxicity of the compounds screened against the HepG2-AhR-luc cell line was tested in parallel by measuring the cell viability using CellTiter-Fluor assay in the same wells.
# Tox21 Assay Protocol Summary: 4000 cells in 5 uL/well were dispensed into white wall/solid bottom 1536-well plates using a Multidrop Combi (Thermo Fisher Scientific Inc., Waltham, MA) dispenser. After the assay plates were incubated at 37C for 5 h, 23 nL of compound or DMSO vehicle was transferred to the assay plates by a pintool station (Kalypsys, San Diego, CA). The plates were incubated at 37C for 24 hr. For cell viability measurement, 1 ul/well of CellTiter-Fluor reagent (Promega, Madison, WI) was added into the assay plates using a Flying Reagent Dispenser (FRD) (Aurora Discovery, CA),and then the assay plates were incubated at 37C for 30 min. The fluorescence intensity in the plates was measured using a ViewLux plate reader (PerkinElmer, Shelton, CT), followed by the addition of 4 uL of ONE-Glo Luciferase Assay reagent (Promega) using an FRD (Aurora Discovery). After the assay plates were incubated at room temperature for 30 min, luminescence intensity was measured using a ViewLux plate reader (Perkin Elmer).
# Potency means the concentration at half of the fitted maximal effect.
row,Compound,Potency
1,C[Si](Cl)(c1ccccc1)c1ccccc1,inactive
2,Nc1nc(N)nc(-c2cc(Cl)ccc2Cl)n1,inactive
3,CCCCCC/C=C\CCCCCCCC(=O)O,inactive
4,CCCCCCCCCCCCCC[N+](C)(C)C,16.8 µM (active) and 52.7 µM (active) and 54.4 µM (active)
5,O=C(O)c1cc(-c2ccc(F)cc2F)ccc1O,inactive
6,CCCCCC(C)OC(=O)COc1ccc(Cl)c2cccnc12 (stereo not given),inactive
7,CCOc1ccc2ccccc2c1C(=O)N[C@@H]1C(=O)N2[C@@H]1SC(C)(C)[C@@H]2C(=O)O,inactive
8,C=CC(C)(CCC=C(C)C)OC=O (stereo not given),inactive
9,CCCC(=O)OC(C)(C)Cc1ccccc1,inactive
10,c1cnccn1,inactive
11,Nc1cc(Cl)c(O)c(Cl)c1,inactive
12,O[C@@H]([C@H](O)[C@H](O)CBr)[C@H](O)CBr,inactive
13,CC[C@H](C)COC(=O)/C=C/c1ccc(N=Cc2ccc(OC)cc2)cc1,inactive
14,CN(C)Cc1ccccc1O,inactive
15,COc1cccc2c1C(=O)c1c(O)c3c(c(O)c1C2=O)C[C@@](O)(C(C)=O)C[C@@H]3O[C@H]1C[C@H](N)[C@H](O)[C@H](C)O1,5.96 µM (active) and 24.5 µM (active)
16,CCc1ccc(Br)cc1,inactive
17,CCc1cccc(CC)c1NC(=O)CN(CC(=O)O)CC(=O)O,inactive
18,O=C1CCc2ccc(OCCCCN3CCN(c4cccc(Cl)c4Cl)CC3)cc2N1,inactive
19,Cc1nc(-c2ccc(Cl)cc2)oc1COC(C)(C)C(=O)O,inactive
20,CCN1C(=O)c2ccccc2C1Nc1ccc(OCCN2CCCCC2)cc1 (stereo not given),inactive

row,Compound,Potency
1,ClCCl,inactive
2,S=C([S-])NCCNC(=S)[S-].S=C([S-])NCCNC(=S)[S-].[Mn+2].[Zn+2],inactive
3,CCC(=O)OC(=O)CC,inactive
4,Oc1c(I)cc(Cl)c2cccnc12,inactive
5,CCC(C)(CCC(C)C)C(=O)[O][Sn]([CH3])([CH3])[O]C(=O)C(C)(CC)CCC(C)C (stereo not given),inactive
6,OC1CCC(C2CCCCC2)CC1 (stereo not given),inactive
7,CC1=Nc2ccccc2C1(C)C,inactive
8,CN1CCCCC1CCN1c2ccccc2Sc2ccc(S(C)=O)cc21 (stereo not given),inactive
9,COc1cc(/C=C/c2ccccc2)oc(=O)c1,inactive
10,Cc1c2ccccc2c(C)c2c1ccc1ccccc12,60.5 µM (active) and 48.6 µM (active)
11,CCCCCCCCCCOC(=O)c1ccccc1C(=O)OCCCCCCCC,inactive
12,CCCCCCCCCCCCOC(=O)c1ccc(O)cc1,inactive
13,Cc1ccc(C(=O)O)cc1,inactive
14,OC1CCCc2ccccc21 (stereo not given),inactive
15,CCOC(=O)NNc1ccc(N(CC)CC(C)O)nn1 (stereo not given),inactive
16,Cc1cc(=O)oc2cc(O)cc(O)c12,inactive
17,O=C(Oc1ccccc1)Oc1ccccc1,inactive
18,CCc1oc2ccccc2c1C(=O)c1cc(I)c(O)c(I)c1,inactive
19,CCCCCCCCCCCC(=O)OCC(C)OC(=O)CCCCC(=O)O (stereo not given),inactive
20,CCO[Si](OCC)(OCC)OCC,inactive
